According to PubChem BioAssay (NCI):
Compounds without any hit were thinned out: in the full panel of roughly 83,000, 20% have a hit.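 96-well plates, one dose, 48 hours. Percent growth reported; active if below 10.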 Values without a mark were called inactive. Activity calls are given as the source filed them.

Tests used:
Test in all cases: NCI-60 one-dose screen, 48 h (100 = growth as untreated, 0 = no growth, -100 = all killed)
Conditions in all cases: 10 µM
HCT-15 colon = test system: HCT-15 colon
HT29 colon = test system: HT29 colon
SNB-75 CNS = test system: SNB-75 CNS
SNB-19 CNS = test system: SNB-19 CNS
U251 CNS = test system: U251 CNS
PC-3 prostate = test system: PC-3 prostate
SK-MEL-5 melanoma = test system: SK-MEL-5 melanoma
UACC-62 melanoma = test system: UACC-62 melanoma
LOX IMVI melanoma = test system: LOX IMVI melanoma
SK-MEL-28 melanoma = test system: SK-MEL-28 melanoma
SK-MEL-2 melanoma = test system: SK-MEL-2 melanoma
EKVX NSCLC = test system: EKVX NSCLC
SN12C renal = test system: SN12C renal
UO-31 renal = test system: UO-31 renal
TK-10 renal = test system: TK-10 renal
ACHN renal = test system: ACHN renal
CAKI-1 renal = test system: CAKI-1 renal
A498 renal = test system: A498 renal
CCRF-CEM leukemia = test system: CCRF-CEM leukemia
MOLT-4 leukemia = test system: MOLT-4 leukemia

Structure (SMILES) | growth (HCT-15 colon) | growth (HT29 colon) | growth (SNB-75 CNS) | growth (SNB-19 CNS) | growth (U251 CNS) | growth (PC-3 prostate) | growth (SK-MEL-5 melanoma) | growth (UACC-62 melanoma) | growth (LOX IMVI melanoma) | growth (SK-MEL-28 melanoma) | growth (SK-MEL-2 melanoma) | growth (EKVX NSCLC) | growth (SN12C renal) | growth (UO-31 renal) | growth (TK-10 renal) | growth (ACHN renal) | growth (CAKI-1 renal) | growth (A498 renal) | growth (CCRF-CEM leukemia) | growth (MOLT-4 leukemia)
CCN(CC)CCOc1ccc(C(=C(C)c2ccccc2)c2ccc(OCCN(CC)CC)cc2)cc1 | -31.2% (active) | -57.6% (active) | 6.51% (active) | 9.06% (active) | -21.8% (active) | 22.7% | -100% (active) | -86.5% (active) | -98.8% (active) | -96.5% (active) | -75.8% (active) | 35.3% | 56.9% | -41.6% (active) | -9.31% (active) | -13.3% (active) | 8.81% (active) | 78.5% | -27.2% (active) | –
O=S(=O)(c1ccc(Cl)cc1)c1nc(-c2ccccc2)oc1S(=O)(=O)c1ccc(Cl)cc1 | 47.4% | 89.7% | 76.5% | 94.9% | 79.9% | 103% | 91.9% | 90.4% | 19.7% | 104% | 96.7% | 92.1% | 89.5% | 64.4% | 97.8% | 91.9% | 85.8% | 122% | -28.1% (active) | –
CCCS(=O)(=O)c1oc(-c2ccc(F)cc2)nc1S(=O)(=O)c1ccc(F)cc1 | -81.3% (active) | -69.6% (active) | 53.4% | 82.6% | 31.7% | 80.7% | 41.8% | 22% | -100% (active) | -98.7% (active) | 36.7% | 82.8% | -85.4% (active) | -100% (active) | -97.2% (active) | -100% (active) | -92.2% (active) | 113% | -51.3% (active) | –
N[C@@H](CSSC[C@H](N)C(=O)Nc1ccc(OCC2CCCC2)cc1)C(=O)Nc1ccc(OCC2CCCC2)cc1 | -76.9% (active) | -93.3% (active) | -96.3% (active) | -95.6% (active) | -86.6% (active) | -87.3% (active) | -100% (active) | -99.7% (active) | -96.1% (active) | -99% (active) | -93% (active) | -90.2% (active) | -98.5% (active) | -100% (active) | -95.5% (active) | -100% (active) | -99.1% (active) | -85.4% (active) | -60.5% (active) | –
Cc1cc(C)nc(SCC(=O)Nc2ccc(S(N)(=O)=O)cc2)n1 | 104% | 118% | 127% | 94.1% | 101% | 98.2% | 97.2% | 96.7% | 96.7% | 110% | 103% | 99.8% | 105% | 87.1% | 102% | 101% | 96.5% | 123% | 97.1% | –
COc1ccc2c(c1)N=C(C(=O)O)/C2=C/c1sc(Nc2ccc(O)cc2)nc1O | 53.9% | 95.9% | 67.2% | 70.1% | 67.7% | 76% | 83% | 42.9% | 49.2% | 80.5% | 81.6% | 75.1% | 80.9% | 49.4% | 99.2% | 82.2% | 92.1% | 98.2% | 44.3% | 43%
O=C(Nc1ccc(F)c(Cl)c1)c1cc(-c2ccc(F)cc2F)ccc1O | -18.7% (active) | 26.8% | -20.9% (active) | 13% | 11.5% | 1.28% (active) | -90.6% (active) | -54.6% (active) | -57.2% (active) | -16.2% (active) | -69.2% (active) | -5.82% (active) | -17.3% (active) | -5.93% (active) | 19.1% | -13.4% (active) | -18.2% (active) | -21% (active) | 0.694% (active) | -21.1% (active)
CC1(C)CC[C@]2(C(=O)N3CCOCC3)CC[C@]3(C)C(=CC[C@@H]4[C@@]5(C)CC[C@H](NCO)C(C)(C)[C@@H]5CC[C@]43C)[C@H]2C1 | -83% (active) | -60.8% (active) | -93.2% (active) | -95.8% (active) | -88.7% (active) | -61.6% (active) | -97.6% (active) | -93.9% (active) | -83.8% (active) | -98.9% (active) | -82% (active) | -87.8% (active) | -91% (active) | -100% (active) | -82% (active) | -100% (active) | -96.2% (active) | -91.5% (active) | -33.8% (active) | –
CONC[C@]1(C)C=C2C(=O)[C@](C)(O)C3(CC3)C(C)=C2[C@H]1O | -24.4% (active) | -12% (active) | -80.9% (active) | -10.7% (active) | 3.39% (active) | 3.46% (active) | -37.4% (active) | -90% (active) | -67.3% (active) | -73.2% (active) | -100% (active) | -45.3% (active) | -6.45% (active) | -24.8% (active) | 7.09% (active) | -25.7% (active) | -0.623% (active) | -29.7% (active) | 4.58% (active) | -13.9% (active)
O=C(CNc1nc(-c2ccccc2)cs1)Nc1ccc(Cl)cc1[N+](=O)[O-] | -78.5% (active) | -14.8% (active) | -19.2% (active) | 5.15% (active) | -52.1% (active) | 10.5% | -100% (active) | -70.5% (active) | -97.2% (active) | -69.4% (active) | -50.1% (active) | -8.05% (active) | -28.7% (active) | -56.4% (active) | 0.433% (active) | -60.6% (active) | 2.07% (active) | 14.8% | 11.1% | 3.2% (active)
COc1ccc(/C=C/C(=O)c2ccc(N3CCN(C)CC3)cc2)c(C(F)(F)F)c1 | -68.5% (active) | -52% (active) | 97.7% | 54.5% | 5.33% (active) | 43.5% | 36.7% | -31.4% (active) | -86.4% (active) | 52% | 94.6% | 49% | 42.5% | 44.2% | 71.7% | 55.6% | 41.4% | 59.5% | 27.3% | 10.8%
COc1ccc(-c2ccc(SCC(=O)Nc3ccc(C#N)cc3)nn2)cc1 | 97.3% | 130% | 93.7% | 64.9% | 70.7% | 85% | 94.4% | 72.3% | 84.7% | 97.7% | 114% | 95.1% | 95% | 75.4% | 108% | 80.1% | 81.4% | 124% | 95.9% | 94.4%
O=C(CSc1nnc(-c2ccc3nc(-c4ccc(Cl)cc4)[nH]c3c2)o1)Nc1ccc(Cl)cc1 | -84% (active) | -35.4% (active) | 58% | -49.4% (active) | -57.7% (active) | -7.65% (active) | -68.9% (active) | -87.1% (active) | -99.2% (active) | -76.9% (active) | -25.2% (active) | 5.97% (active) | -93.7% (active) | -45.4% (active) | 50.7% | -89.7% (active) | -35.6% (active) | 26% | -1.24% (active) | -4.88% (active)
O=C(NO)c1ccc(CNc2nc(-c3ccccc3)c3ccccc3n2)cc1 | -6.55% (active) | 4.73% (active) | 29% | -8.9% (active) | -37.7% (active) | 16.7% | -87.8% (active) | -87.2% (active) | -96.9% (active) | -2.7% (active) | -20.4% (active) | 15.6% | -0.363% (active) | -18.8% (active) | -17.2% (active) | -74.2% (active) | -4.81% (active) | -42.4% (active) | 15% | 12.3%
CCOc1ccc(/C=N/NC(=O)Cn2nc(Cc3ccc([N+](=O)[O-])cc3)c3onc(C)c3c2=O)cc1 | 33.7% | 34.6% | 6.05% (active) | -6.58% (active) | -66% (active) | 23.1% | 27.7% | 49.9% | -63.5% (active) | 49.7% | 51.9% | 16.3% | 11.2% | -48.1% (active) | -12.2% (active) | -68% (active) | -9.88% (active) | 45.1% | 89.3% | 75.7%
COc1ccc(N(C)c2cc(C#N)nc3ccccc23)cc1N | 0.224% (active) | -22.1% (active) | 15.3% | 12.2% | 9.78% (active) | 30.3% | -47.7% (active) | 23.5% | 15% | 56.3% | 4.88% (active) | 20.5% | 5.85% (active) | 20.6% | 76.7% | 23.5% | 26.1% | 113% | 5.77% (active) | 15.4%
